# Compound activity from PubChem.
# ADAM17 inh: inhibits human ADAM17; 370,000 compounds, 0.83% hits; inhibition, % at 6.95 µM; recombinant ADAM17, EDANS/DABCYL FRET peptide cleavage; P78536;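 active = inhibition above the mean of compounds lying between control limits plus 3 SD, set per campaign, cut at about 8.5% in these data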;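 also: 0% = DMSO-only wells as the low control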
# FAS TE block: FAS thioesterase (human) inhibition | AID 602261 | P49327 | recombinant FAS-TE, OMFH fluorogenic substrate, fluorescence endpoint | inhibition, % at 15 µM | 360,000 compounds, 0.67% hits;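 active = compounds whose normalised, plate-corrected inhibition of enzyme fluorescence in the single-dose primary screen is 50% or more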;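 also: 0% = DMSO with enzyme and 100% = substrate without enzyme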
# GRIN3A LBD mod: modulates the human NR3A ligand-binding domain. NR3A LBD differential scanning fluorimetry, Tm shift; 0% = protein alone, 100% = glycine-bound protein. Tm shift relative to glycine control, % at 25 µM. 340,000 compounds, 2.5% hits. AID 1259313;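 active = melting temperature shift of at least 10% of the positive control shift, at one fixed dose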
# aDG glyco up: alpha-DG glycosylation activation. Pro5-aDG cells, alpha-DG glycosylation AlphaScreen (IIH6); 0% Pro5, 100% B10-LARGE cell signal. activation, % at 10 µM. 360,000 compounds, 0.22% hits;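 active = activation of at least 8% versus controls, or a plate z-score of at least 8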;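 also: Pro5 are CHO cells carrying HIG-tagged alpha-DG that lacks glycosylation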
# ADAM10 inh: inhibits human ADAM10; O14672; recombinant ADAM10, EDANS/DABCYL FRET peptide cleavage, 3 h; inhibition, % at 7 µM; 370,000 compounds, 0.62% hits;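 active = inhibition above a per-campaign cutoff equal to the mean of compounds falling between control-based bounds plus 3 SD, cut at about 20% in these data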;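 also: 0% = DMSO wells while the 100% control is not disclosed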
# Target sequence (O14672 214-748 limits assumed): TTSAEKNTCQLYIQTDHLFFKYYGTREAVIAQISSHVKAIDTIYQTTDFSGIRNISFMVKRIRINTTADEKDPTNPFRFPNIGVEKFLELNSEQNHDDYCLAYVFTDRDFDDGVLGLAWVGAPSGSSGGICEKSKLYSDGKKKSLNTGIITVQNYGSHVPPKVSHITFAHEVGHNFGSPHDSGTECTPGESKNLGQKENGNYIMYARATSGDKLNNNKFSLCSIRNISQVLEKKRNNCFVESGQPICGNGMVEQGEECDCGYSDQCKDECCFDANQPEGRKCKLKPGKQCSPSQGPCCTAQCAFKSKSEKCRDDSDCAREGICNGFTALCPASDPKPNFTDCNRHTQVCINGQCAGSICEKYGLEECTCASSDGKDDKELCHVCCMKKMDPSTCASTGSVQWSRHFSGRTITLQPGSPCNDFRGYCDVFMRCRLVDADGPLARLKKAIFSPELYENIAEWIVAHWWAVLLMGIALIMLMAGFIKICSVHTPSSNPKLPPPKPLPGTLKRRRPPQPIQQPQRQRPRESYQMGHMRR
# ADAM10 ctr: counter-screen for ADAM17 exosite inhibitors: inhibitors of human ADAM10; shares compounds with ADAM17 inh; recombinant ADAM10, EDANS/DABCYL FRET peptide cleavage, 3 h; AID 743256; 2,900 compounds, 47% hits; inhibition, % at 6.95 µM;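 active = mean inhibition over the triplicate runs exceeds the activity threshold set in the earlier primary screen, cut at about 20% in these data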;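 also: 0% = DMSO wells and 100% = marimastat wells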
# ADAM17 confirm: human ADAM17 inhibition, confirmation | shares compounds with ADAM17 inh | recombinant ADAM17, EDANS/DABCYL QFRET peptide cleavage | inhibition, % at 6.95 µM | 2,900 compounds, 65% hits;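 active = mean inhibition across replicates above the hit cutoff set in the primary screen, cut at about 8.5% in these data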;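 also: 0% = DMSO wells and 100% = marimastat wells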
# Starred values were filed as active, the others as inactive; / = no result given. This is a sample that favours compounds with a hit; in the whole collection about 4% have one here.
SMILES,ADAM17 inh,FAS TE block,GRIN3A LBD mod,aDG glyco up,ADAM10 inh,ADAM10 ctr,ADAM17 confirm
O=C(/C=C/c1ccc(Br)cc1)c1ccc(NC2=NCCCS2)cc1,8.8*,7,-7,1,14,26*,13*
Brc1ccc(C2C3=C(Nc4ncnn42)c2ccccc2OC3c2ccncc2)cc1 (stereo not given),-78,15,-3,0,-308,/,/
CCOc1cc(/C=N/NC(=O)c2ccc3c(c2)OCCO3)cc(Br)c1O,23*,2,-3,0,-6,-19,1
C=CC[C@H](CC(=O)N[C@H](CO)Cc1ccccc1)C(=O)N[C@H](COC(=O)[C@H](CC=C)CC(=O)OC(C)(C)C)Cc1c[nH]c2ccccc12,11*,8,-8,2,18,26*,13*
O=C(NCc1ccc(C(F)(F)F)cc1)C1CC(c2ccccc2C(F)(F)F)=NO1 (stereo not given),-2,26,-36,0,5,/,/
Cc1ccc(S(=O)(=O)N(C)C[C@@H]2Oc3ccc(NS(=O)(=O)c4ccccc4)cc3CC(=O)N([C@@H](C)CO)C[C@H]2C)cc1,10*,49,2,0,14,5,5
Cc1ccc(S(=O)(=O)N(C)CC(=O)NNC(=O)Cc2ccccc2F)cc1,11*,-6,1,0,5,19,11*
CCC(=O)Nc1nnc(C)s1,12*,-3,-1,0,6,-1,6
Cc1ccc(-c2csc(NC(=O)Cn3cnc4c3c(=O)n(C)c(=O)n4C)n2)cc1C,-2,-5,0,0,-8,/,/
N#CC1(Cc2ccccc2Cl)c2ccccc2C=CN1C(=O)c1ccccc1 (stereo not given),11*,31,1,0,15,14,9.3*
COc1ccc(NC(=O)C2=CC(c3ccc(OC)cc3)=NS(=O)(=O)N2C)cc1,10*,20,-7,0,11,17,7
CC(C)c1ccc(NC(=O)C2CCCN(S(=O)(=O)c3ccc4c(c3)C(C)(C)C(=O)N4C)C2)cc1 (stereo not given),9.6*,19,-6,1,19,13,8.8*
Cc1ccc(C)c(OCCC(=O)OCC(=O)NC(=O)NC2CCCCC2)c1,1,18,-24,0,10,/,/
CN1C(C(=O)Nc2cccc(O)c2)=CC(c2cccs2)=NS1(=O)=O,9.7*,4,-5,0,13,18,7
C=CC[C@@H](CC(=O)N(CCO)Cc1ccccc1)C(=O)N[C@H](COC(=O)[C@@H](CC=C)CC(=O)OC(C)(C)C)Cc1ccccc1,18*,14,1,0,28*,39*,18*
Cc1cc(C(=O)OCC(=O)Nc2cccc(S(=O)(=O)N(C)C)c2)c2ccccc2n1,0,2,-6,0,0,/,/
CCOc1cc(/C=C2\SC(=S)N(Nc3ccccc3)C2=O)ccc1O,9.5*,-5,5,0,17,31*,14*
C=CC[C@H](CC(=O)N(CCO)Cc1ccccc1)C(=O)N[C@H](COC(=O)[C@@H](CC=C)CC(=O)OC(C)(C)C)Cc1ccccc1,5,17,-6,1,14,/,/
Cc1cc(=O)n(Cc2ccc(OC(C)C)cc2)c(=S)[nH]1,10*,-4,0,0,7,14,9.9*
O=C(NCc1cc(C(F)(F)F)cc(C(F)(F)F)c1)C1CC(c2c(Cl)cccc2Cl)=NO1 (stereo not given),4,17,-3,1,19,/,/
C=CC[C@@H](CC(=O)N[C@H](CO)Cc1ccccc1)C(=O)N[C@H](COC(=O)[C@@H](CC=C)CC(=O)OC(C)(C)C)Cc1ccccc1,9.6*,8,-1,1,10,19,8
Cc1ccc(OCCC(=O)OCC(=O)NC(=O)NC2CCCCC2)cc1,9.0*,4,1,0,-11,30*,14*
CCC(C)NC(=O)N[C@@H](Cc1ccccc1)C(=O)O (stereo not given in full),-2,-9,1,0,2,/,/
O=C(CN1C(=O)S/C(=C\c2ccc(F)cc2)C1=O)Nc1cccc(S(=O)(=O)NCc2ccco2)c1,9.2*,33,11*,1,9,21*,12*
O=C(c1cc(COc2cccc(C(F)(F)F)c2)on1)N1CCC(c2ccncc2)CC1,3,13,1,5,-1,/,/
SMILES,ADAM17 inh,FAS TE block,GRIN3A LBD mod,aDG glyco up,ADAM10 inh,ADAM10 ctr,ADAM17 confirm
Cc1ccc(C)c(SCC(=O)Nc2cccc(S(=O)(=O)NC3=NCCCCC3)c2)c1,-3,-5,-2,0,-7,/,/
Cc1cc(S(=O)(=O)Nc2ccc(C(=O)N3CCN(c4ccccc4O)CC3)cc2)ccc1F,10.0*,6,-3,0,17,16,8.6*
COc1ccc(C2Oc3ccccc3C3=C2C(c2cccs2)n2ncnc2N3)cc1 (stereo not given),9.6*,40,-5,0,10,-7,9.3*
Cc1cc(Cl)ccc1OCC(=O)N1CCCCC1,-3,-6,1,0,0,/,/
O=S(=O)(NC1CC(NS(=O)(=O)OCC(Cl)(Cl)Cl)C2CCCCC12)OCC(Cl)(Cl)Cl (stereo not given),/,17,9,0,/,/,/
COC(=O)[C@]12CCCCC=C1N(Cc1cccc3ccccc13)C(=O)[C@H](CC(=O)NCc1cccc3ccccc13)C2,12*,24,/,0,16,23*,12*
O=[N+]([O-])c1cccc(COc2ccccc2CN2CCCCC2)c1,-1,-2,-1,0,-6,/,/
O=C(Nc1nc(-c2nc3ccccc3s2)cs1)c1ccc(S(=O)(=O)N2CCOCC2)cc1,3,17,-3,1,14,/,/
Cc1cc(=O)n(Cc2ccco2)c(=S)[nH]1,-5,-7,/,0,-19,/,/
O=C(NC(=S)NCCc1ccccc1)c1ccccc1F,10*,22,8,0,13,12,6
Cc1ccc(S(=O)(=O)N(C)CC(=O)NNC(=O)Cc2cccc(F)c2)cc1,-1,-7,1,0,4,/,/
CCC1(C)Cc2c(sc3nc(NC)n(C)c(=O)c23)CO1 (stereo not given),-78,-2,4,0,-207,/,/
O=C(Nc1ccc(F)c(Cl)c1)c1cc(C2CCCCN2C(=O)c2ccc(Cl)cc2)on1 (stereo not given),-1,22,/,0,-3,/,/
NC(=O)COC(=O)c1cc(=O)[nH]c2ccc(S(=O)(=O)Nc3ccc(F)cc3)cc12,1,-5,-3,0,-4,/,/
CC(=O)c1ccc(C(=O)N2CCCC(CCC(=O)N(C)CCc3ccccn3)C2)s1 (stereo not given),1,-7,0,0,2,/,/
O=C(C1=C[C@@H](C2CCCCC2)C[C@@H](OCc2ccc(CO)cc2)O1)N1CCN(Cc2ccc3c(c2)OCO3)CC1,10*,26,-5,1,18,27*,18*
